Autofluor 339 – intrinsic fluorescence of library compounds, ex339/em460 – biochemical, MLSMR library, data from DPM-DC assay, artefact control, profiling panel; compound autofluorescence, ex339/em460 nm, NADH buffer; active compounds read high; 1 = no-compound wells, NADH background; fluorescence fold increase at 10 µM; actives 5.5% (n = 65,000); AID 709, 2007;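 active = at 10 µM, mean starting fluorescence two-fold or more over control wells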;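 also: signal is the first read of a kinetic run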
PMK inhibit – S. pneumoniae PMK inhibitors, primary screen, biochemical, mevalonate pathway, pilot trial included. phosphomevalonate kinase (Streptococcus pneumoniae D39). purified PMK, PK/LDH-coupled NADH absorbance 340 nm. inhibition, % at 10 µM. actives 0.49% (n = 65,000);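 active = top-ranked compounds by inhibition in the single 10 µM screen, taking a fixed number of the strongest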;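 also: 0% = full reaction with DMSO carrier and 100% = background rate without enzyme reaction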
NADH enzymes – inhibitors of PK/LDH coupling enzymes, profiling panel, artefact control, biochemical, MLSMR library; coupled PK/LDH NADH assays, four targets; IC50, µM (series often up to 10 µM), for the others: top-dose inhibition; actives 0.02% (n = 65,000);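 active = single-dose screening hits from any of four coupled enzyme assays that gave an IC50 when retested across doses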;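 also: the DPM-DC format reads NADH fluorescence rather than 340 nm absorbance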
MK inhibit – S. pneumoniae MK inhibitors, primary screen, biochemical, PK/LDH-coupled NADH absorbance; mevalonate kinase [Streptococcus pneumoniae D39]; purified MK, PK/LDH-coupled NADH absorbance 340 nm; inhibition, % at 10 µM; actives 0.48% (n = 65,000);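 active = ranked among the strongest by inhibition in the single 10 µM screen, a fixed top-ranked set picked for dose follow-up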
Spn DPM-DC inh – S. pneumoniae DPM-DC inhibitors, primary screen, biochemical, PK/LDH-coupled NADH fluorescence | diphosphomevalonate decarboxylase (Streptococcus pneumoniae D39) | purified DPM-DC | actives 0.49% (n = 65,000) | calls only at 10 µM;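 active = the 320 compounds with the highest percent inhibition in the single-dose primary screen, excluding strongly autofluorescent ones, cut at about 32% in these data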;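 also: kinetic rate of NADH fluorescence loss reporting ADP formed by the decarboxylase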
A340 absorber – compound light absorbance at 340 nm, profiling panel, artefact control, biochemical, MLSMR library, data from PS, PMK, MK assays; compound absorbance at 340 nm, fold over control; fold change at 10 µM; 65,000 tested, under 10 active; AID 708, 2007;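 active = at 10 µM dose, initial 340 nm absorbance at least 2 fold that of control wells; inactive = change under 2 fold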;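 also: initial absorbance extrapolated from kinetic A340 decline of NADH oxidation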
Starred values were filed as active, the others as inactive; i = inactive; / = no result given; + = active, no number. Sampled rows, rich in hits. Any-hit rate of the full collection: about 6.8%.

SMILES	Autofluor 339	PMK inhibit	NADH enzymes	MK inhibit	Spn DPM-DC inh	A340 absorber
O=S(Cc1ccc(Cl)cc1)CC(O)COc1ccc(Cl)cc1 (centres undefined)	1.1	2	2%	4	i	1
COc1ccc(-n2c(C)cc(C(=O)COC(=O)Cn3cnc4ccccc43)c2C)cc1	1.1	14	5%	0	i	1
CCc1cc(=O)oc2cc(C)c3c(C)coc3c12	2.4*	6	14%	5	i	1.1
CCn1c(SCC(=O)c2ccc(NS(=O)(=O)c3ccccc3)cc2)nnc1-c1cccs1	1.1	7	3%	3	i	1.3
CCn1c(SCC(N)=O)nnc1-c1ccc(OC)c(OC)c1	1.1	14	9%	12	i	0.98
CCCc1cc2c(=O)c(-c3ccccn3)c(C)oc2cc1O	2.1*	10	5%	0	/	1.1
COC(=O)c1cc2c(=O)n3ccccc3nc2n(C(C)C)c1=N	3.9*	0	2%	4	/	1
CC12CCC(=O)N1c1c(sc3nc(N4CCOCC4)c4c(c13)CCCC4)C(=O)N2 (centres undefined)	2.4*	3	4%	5	/	1.1
CCOc1cc(C(=O)NCCN2CCOCC2)cc(OCC)c1OCC	1.1	3	18%	50*	i	1
CC1(C)CC(NC(=O)c2coc(=O)c(Br)c2)CC(C)(C)N1	2.1*	7	14%	13	i	1.2
COc1ccccc1N1CCN(c2cc(N3CCCC3)nc(C)n2)CC1	1.2	4	2%	2	i	1
CCCCOn1c(C)c(C(=O)OCC)c2c3nonc3ccc21	2.6*	14	2%	0	i	0.99
COCCNC(=O)c1c(N)n(CCC2=CCCCC2)c2nc3ccccc3nc12	2.5*	3	2%	16	/	1
Cc1nc2oc3c(NCc4ccccc4)ncnc3c2c2c1COC(C)(C)C2	2.5*	0	9%	7	i	1
CCN(CCCNC(=O)C1CCN(S(=O)(=O)CC)CC1)c1cccc(C)c1	1.1	8	3%	2	i	1
CCOc1ccc(-c2cc(C(=O)NCCCN3CCN(CC)CC3)c3ccccc3n2)cc1	5.2*	8	4%	0	/	1.1
COc1ccc(-n2c(O)c(/C=N/n3cnnc3)c3ccccc3c2=O)cc1	2.1*	0	3%	5	/	1
O=C(c1cnc2n(c1=O)CCS2)N1CCN(c2ccc(Cl)c(Cl)c2)CC1	1.1	11	4%	0	i	1
c1csc(-c2nnsc2-c2nc3ccccc3[nH]2)c1	1.2	8	3%	2	i	1
Cc1cc(-c2ccco2)n2c(nc3ccccc32)c1C#N	1.1	6	4%	7	i	1.1
CC(=NC(C)C)C1=C(O)CCC1=O	1.1	8	3%	0	i	1
COc1ccc(-c2cc3nc(-c4ccccc4)cc(N4CCC5(CC4)OCCO5)n3n2)cc1	4.8*	9	8%	6	/	1
COCCn1c(=N)c(C(=O)NCCc2ccccc2)cc2c(=O)n3cccc(C)c3nc21	2.5*	0	1%	2	/	1.1
C/C(Cl)=C\Cn1c(Nc2ccc(C)cc2)nc2c1c(=O)n(C)c(=O)n2C	1.1	2	1%	0	i	0.99
O=c1c2ccccc2sn1-c1ccc(S(=O)(=O)N2CCCC2)cc1	1.2	15	72%	100*	+	1.1
